# Results from PubChem BioAssay (NCI).
# Where “and” joins values, the source holds several entries; their conditions need not be identical. Equal values may be shown once. The panel holds about 83,000 compounds, 20% with a hit somewhere; the sample as a whole holds those more often.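 Method: cells in 96-well plates; compound added at one concentration; 48 h incubation; percent growth measured; values under 10 scored active.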 Unmarked numbers belong to inactive results. Calls of active or inactive are those of the source.
# Test system: DU-145 prostate
# Test: NCI-60 one-dose screen, 48 h (100 = growth as untreated, 0 = no growth, -100 = all killed)
# Settings: 10 µM unless noted
row,Compound,growth
1,O=C1Nc2cc(-c3ccc(NS(=O)(=O)c4ccc(F)c(Cl)c4)cc3)ccc2/C1=C/c1ccc[nH]1,20%
2,CCOC(=O)/C(F)=C/C1CC1C1CCN(C(=O)OC(C)(C)C)CC1 (stereo unspecified),73.2%
3,CN1CCN(CCS(=O)(=O)Nc2cc(-c3ccc4ncnc(Nc5ccc(F)c(Cl)c5)c4c3)cnc2Cl)CC1,14.8%
4,N#Cc1cc(-c2ccc3ncnc(N4CCc5cc(F)c(Cl)cc54)c3c2)cnc1N,8.95% (active)

# Test system: K-562 leukemia
# Test: as above
# Settings: 10 µM unless noted
row,Compound,growth
1,O=c1ccc(Cn2c(C(F)(F)F)cc3c(Cl)ncnc32)c[nH]1,3.37% (active)
2,CC[C@]12C=CCN3CC[C@]4(C(=C(C(=O)OC)C1)Nc1cc(OC)c([C@@H]5[C@H]6O[C@H]6[C@@]6(CC)CC(C(=O)OC)=C7Nc8cc(O)ccc8[C@@]78CCN5[C@@H]68)cc14)[C@@H]32,-3.65% (active)
3,COc1ccc2[nH]cc(-c3cc4nc(-c5cn(C)c6ncccc56)cc(N)n4n3)c2c1,-31.7% (active)
4,COc1ccc2[nH]c(=O)cc(-n3ncc(C(=O)/C=C/c4cc(OC)c(OC)c(OC)c4)c3C)c2c1,1.01% (active)
5,COc1ccc(/C=C/c2nc3ccccc3n3c(-c4cccc([N+](=O)[O-])c4)nnc23)cc1,5.5% (active)
6,O=C(Nc1ccc(Cl)c(C(F)(F)F)c1)N1CCN(c2cc(-c3cn(-c4ccccc4)nc3-c3cccc(O)c3)ccn2)CC1,14.8%
7,O=C1Nc2ccccc2/C1=C/C(=O)c1cc2ccccc2oc1=O,14.5%
8,CN1CCN(C(=O)Oc2cc3c(c4ccccc24)[C@H](CCl)CN3C(=O)c2cc3cc(OCCCN4CCC4)ccc3[nH]2)[C@H]2CSSC[C@H]21,3.04% (active)
9,NS(=O)(=O)c1ccc(Nc2nc(N/N=C/c3cc(Br)c(O)c(Br)c3)nc(Nc3ccccc3)n2)cc1,14.3%
10,COc1ccc2c(c1)C(Sc1ccc(Cl)cc1)c1c(nc(N)c(C#N)c1N)O2 (stereo unspecified),47.6%
11,CS(=O)(=O)Nc1cccc(-n2c(COc3ccc(OC(F)(F)F)cc3)nc3ccccc32)c1,82.2% and 107%
12,OCCn1cc(-c2nc3ccc4[nH]ncc4c3c3c2CCCC3)cn1,21.4%
13,Cn1cc(-c2cc(N)n3nc(-c4c[nH]c5ccc(F)cc45)cc3n2)c2cccnc21,-32% (active)
14,COc1ccc2c(c1)N=c1c-2cc2c(O)[nH]c(=S)n2c1=O,19.7%
15,O=C(NN1C(=O)/C(=C/C=C/c2ccc([N+](=O)[O-])o2)SC1=S)c1ccncc1,3.03% (active)
16,Cn1cc(-c2cc(N)n3nc(-c4c[nH]c5ccccc45)cc3n2)c2cc(Br)ccc21,7.7% (active)
17,Cn1cc(-c2cc(N)n3nc(-c4c[nH]c5ccccc45)cc3n2)c2ccccc21,11.4%
18,O=C1c2cccc3c(N4CCN(c5ccccc5)CC4)ccc(c23)C(=O)N1c1cccc(-c2nn(-c3ccccc3)cc2-c2nc3ccccc3s2)c1,91.1%
19,O=C(c1ccc(O)cc1)C1[C@H](c2ccccc2Br)[C@@H](c2ccccc2)NC12C(=O)Nc1ccccc12 (stereo partly specified),29.4%

row,Compound,growth
1,COc1ccc(-c2cc(C(=O)N=Nc3c(O)[nH]c4ccc(Cl)cc34)c3ccccc3n2)cc1,64.8%
2,CC(C)(C)OC(=O)N1CCC2(CC1)Oc1ccccc1[C@H]1CC(c3ccc(Br)cc3)=NN12,36.1%
3,Cc1cc(C(NC(=O)CCCCCNc2cccc3c2C(=O)N(C2CCC(=O)CC2=O)C3=O)c2cccc(N(C)C)c2)c(O)c2ncccc12 (stereo unspecified),9.86% (active)
4,O=C(c1ccc(O)cc1)C1[C@H](c2ccc(Cl)cc2)[C@@H](c2ccccc2)NC12C(=O)Nc1ccc(Br)cc12 (stereo partly specified),-41.7% (active)
5,Cc1ccc(C(=O)C[n+]2cccc3c4ccccc4ccc32)cc1,8.04% (active)
6,C#CCN(C)CCCOc1ccc(N(CC)C(=O)c2cc(C(C)C)c(O)cc2O)cc1Cl,-26.6% (active)
7,O=C(OCCOCCO)N(c1cccc(Br)c1)c1nc(SCCN2CCOCC2)nc2c1cnn2CC(Cl)c1ccc(Br)cc1 (stereo unspecified),2.12% (active)
8,COc1ccc(-c2nc3ccc(-c4nnc(SCC(=O)Nc5ccc(/C(C)=N\O)cc5)o4)cc3[nH]2)cc1,32.4%
9,Clc1ccc2c(NCCNC34CC5CC(CC(C5)C3)C4)ccnc2c1,2.05% (active)
10,CCOc1ccc(-c2cc(-c3cc(C(C)C)c(O)cc3C)nn2-c2ccc(S(N)(=O)=O)cc2)cc1,12.4%
11,Cc1ccc(N=Nc2c(N)nn3c(-c4cc5cc(Br)ccc5oc4=O)ccnc23)cc1,64.4%
12,COc1ccc(SC2c3cc(OC)ccc3Oc3nc(N)c(C#N)c(N)c32)cc1 (stereo unspecified),65.7%
13,O=C1Nc2ccc(F)cc2/C1=C/C(=O)c1cc2ccccc2oc1=O,33.9%
14,COc1ccc2[nH]cc(-c3cc(N)n4nc(-c5c[nH]c6ccccc56)cc4n3)c2c1,3.51% (active)
15,O=C1Nc2cc(-c3ccc(NS(=O)(=O)c4ccc(F)c(Cl)c4)cc3)ccc2/C1=C/c1ccc[nH]1,17.3%
16,CCOC(=O)/C(F)=C/C1CC1C1CCN(C(=O)OC(C)(C)C)CC1 (stereo unspecified),76.1%
17,CN1CCN(CCS(=O)(=O)Nc2cc(-c3ccc4ncnc(Nc5ccc(F)c(Cl)c5)c4c3)cnc2Cl)CC1,20.2%
18,N#Cc1cc(-c2ccc3ncnc(N4CCc5cc(F)c(Cl)cc54)c3c2)cnc1N,37.8%
